# For some of these results: Entries with a potency or affinity are not part of this list.
# Key:
# Set-up in all cases: scale not given: direction of the effect not stated beside the values
# [1] = biological target: Protein translocase subunit SecA (Escherichia coli (strain K12)) (UniProt P10408); test: Assay to Identify E. coli SecA ATPase Inhibitors; type: functional; details: 30 µM
# [2] = biological target: T1, Ubiquitin-activating enzyme e1, putative (Leishmania donovani (strain BPK282A1)) (UniProt E9BSI1); test: Leishmania donovani Ubiquitin Activating Enzyme (LdE1); type: functional; details: 30 µM
# T1 sequence (whole entry): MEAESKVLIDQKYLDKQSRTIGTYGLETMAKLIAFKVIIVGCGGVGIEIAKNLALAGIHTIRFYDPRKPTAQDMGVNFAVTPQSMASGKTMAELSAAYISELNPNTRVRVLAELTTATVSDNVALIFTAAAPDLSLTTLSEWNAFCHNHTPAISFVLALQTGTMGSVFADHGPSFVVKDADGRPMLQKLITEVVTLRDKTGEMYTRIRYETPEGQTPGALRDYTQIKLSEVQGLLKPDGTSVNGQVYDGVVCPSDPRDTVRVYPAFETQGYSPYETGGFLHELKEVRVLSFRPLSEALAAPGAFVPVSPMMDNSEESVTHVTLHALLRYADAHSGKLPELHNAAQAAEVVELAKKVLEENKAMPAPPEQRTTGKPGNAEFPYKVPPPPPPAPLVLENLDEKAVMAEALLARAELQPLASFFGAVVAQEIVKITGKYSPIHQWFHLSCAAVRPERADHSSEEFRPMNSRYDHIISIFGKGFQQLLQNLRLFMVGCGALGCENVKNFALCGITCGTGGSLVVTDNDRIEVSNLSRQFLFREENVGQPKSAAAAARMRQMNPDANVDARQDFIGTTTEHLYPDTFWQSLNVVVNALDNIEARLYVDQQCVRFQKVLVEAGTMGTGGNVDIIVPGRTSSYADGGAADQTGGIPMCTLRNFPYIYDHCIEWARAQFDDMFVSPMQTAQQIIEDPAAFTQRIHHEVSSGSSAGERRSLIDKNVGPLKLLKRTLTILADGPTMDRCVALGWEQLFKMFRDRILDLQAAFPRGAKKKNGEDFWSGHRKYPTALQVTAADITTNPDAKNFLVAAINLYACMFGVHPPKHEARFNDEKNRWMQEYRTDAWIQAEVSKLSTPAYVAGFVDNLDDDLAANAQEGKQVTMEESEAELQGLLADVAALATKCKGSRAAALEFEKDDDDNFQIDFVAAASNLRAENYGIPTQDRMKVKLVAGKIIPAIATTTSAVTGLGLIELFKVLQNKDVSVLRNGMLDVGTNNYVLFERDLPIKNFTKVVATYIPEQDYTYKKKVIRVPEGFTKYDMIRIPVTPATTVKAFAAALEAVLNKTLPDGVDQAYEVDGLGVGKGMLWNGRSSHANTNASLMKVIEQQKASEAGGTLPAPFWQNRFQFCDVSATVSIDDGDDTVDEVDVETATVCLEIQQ
# [3] = biological target: AMP-activated protein kinase, AMPK (Homo sapiens) (UniProt P54646+O43741+P54619+Q9UGJ0+Q9Y478+Q13131+Q9UGI9); test: AMP-dependent Kinase enzyme assay. An in vitro enzyme assay that detects ADP turnover that is directly proportional to AMPK activity. This uses naive AMPK that is activated during the assay with MK-8722; type: functional; details: 30 µM
# [4] = biological target: Sialic acid-binding Ig-like lectin 9 (Homo sapiens) (UniProt Q9Y336); test: Hs-Siglec9 ALPHAscreen SOP 20170721; details: 10 µM
# Chain of Sialic acid-binding Ig-like lectin 9 (Homo sapiens) (Q9Y336 whole entry): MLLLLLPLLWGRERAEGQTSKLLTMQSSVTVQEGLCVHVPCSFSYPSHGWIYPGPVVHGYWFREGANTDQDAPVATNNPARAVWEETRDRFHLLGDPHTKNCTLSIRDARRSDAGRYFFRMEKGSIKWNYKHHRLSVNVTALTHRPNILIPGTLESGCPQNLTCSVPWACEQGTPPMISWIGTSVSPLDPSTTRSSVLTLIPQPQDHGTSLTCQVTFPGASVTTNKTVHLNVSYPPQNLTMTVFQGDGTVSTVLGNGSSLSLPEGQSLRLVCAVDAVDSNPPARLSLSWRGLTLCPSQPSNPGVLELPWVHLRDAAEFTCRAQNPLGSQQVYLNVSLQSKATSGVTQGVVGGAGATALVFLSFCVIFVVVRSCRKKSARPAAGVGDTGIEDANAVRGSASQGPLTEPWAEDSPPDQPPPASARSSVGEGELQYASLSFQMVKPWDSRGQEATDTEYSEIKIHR
# Trypanosoma cruzi = test: Trypanosoma cruzi phosphomannomutase and mannose-1-phosphate guanylyltransferase assay; type: functional; details: 10 µM
# [5] = biological target: T2, Arginase-2, mitochondrial (Homo sapiens) (UniProt P78540); test: in vitro enzyme assay to detect the production of urea directly proportional to the activity of Arginase II; type: functional; details: 33.3 µM; also: in the data most compounds retested in dose-response had high values
# T2 sequence (whole entry): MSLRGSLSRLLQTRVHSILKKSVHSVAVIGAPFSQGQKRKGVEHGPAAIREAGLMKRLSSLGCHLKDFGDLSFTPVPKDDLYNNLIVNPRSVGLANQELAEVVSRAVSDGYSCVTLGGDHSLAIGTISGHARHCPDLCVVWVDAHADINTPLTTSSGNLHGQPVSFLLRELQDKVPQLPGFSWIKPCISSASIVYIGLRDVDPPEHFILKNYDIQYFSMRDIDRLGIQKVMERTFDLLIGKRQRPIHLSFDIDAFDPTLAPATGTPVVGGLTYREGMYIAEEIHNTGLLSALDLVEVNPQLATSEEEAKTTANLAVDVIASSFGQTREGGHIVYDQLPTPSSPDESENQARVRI
# [6] = biological target: T3, Proteasome subunit beta (Trypanosoma cruzi) (UniProt O96673); test: Trypanosoma cruzi proteasome chymotrypsin-like activity (TcProtChymo) assay.; also: in the data most compounds retested in dose-response had high values; type: functional; details: 9.37 µM
# T3 sequence (whole entry): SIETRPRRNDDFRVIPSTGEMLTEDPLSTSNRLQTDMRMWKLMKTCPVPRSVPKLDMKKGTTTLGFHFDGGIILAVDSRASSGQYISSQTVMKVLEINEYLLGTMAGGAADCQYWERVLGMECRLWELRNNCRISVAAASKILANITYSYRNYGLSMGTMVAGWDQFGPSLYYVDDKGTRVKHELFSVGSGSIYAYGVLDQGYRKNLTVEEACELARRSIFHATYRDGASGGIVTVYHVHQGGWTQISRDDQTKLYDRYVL
# Homo sapiens = species: Homo sapiens; test: To identify inhibition of the IFN signalling (Jak-Stat) pathway via expression of an eGFP reporter gene under the control of an IFN-stimulated response element (ISRE) containing MxA promoter.; type: functional; details: 30 µM
# [7] = biological target: T4, Tyrosyl-tRNA synthetase, putative (Trypanosoma cruzi (strain CL Brener)) (UniProt Q4DSP6); test: Trypanosoma cruzi tyrosyl tRNA synthetase (TcYRS) _High Tyrosine SOP; type: functional; details: 30 µM; also: in the data most compounds retested in dose-response had high values
# T4 sequence (whole entry): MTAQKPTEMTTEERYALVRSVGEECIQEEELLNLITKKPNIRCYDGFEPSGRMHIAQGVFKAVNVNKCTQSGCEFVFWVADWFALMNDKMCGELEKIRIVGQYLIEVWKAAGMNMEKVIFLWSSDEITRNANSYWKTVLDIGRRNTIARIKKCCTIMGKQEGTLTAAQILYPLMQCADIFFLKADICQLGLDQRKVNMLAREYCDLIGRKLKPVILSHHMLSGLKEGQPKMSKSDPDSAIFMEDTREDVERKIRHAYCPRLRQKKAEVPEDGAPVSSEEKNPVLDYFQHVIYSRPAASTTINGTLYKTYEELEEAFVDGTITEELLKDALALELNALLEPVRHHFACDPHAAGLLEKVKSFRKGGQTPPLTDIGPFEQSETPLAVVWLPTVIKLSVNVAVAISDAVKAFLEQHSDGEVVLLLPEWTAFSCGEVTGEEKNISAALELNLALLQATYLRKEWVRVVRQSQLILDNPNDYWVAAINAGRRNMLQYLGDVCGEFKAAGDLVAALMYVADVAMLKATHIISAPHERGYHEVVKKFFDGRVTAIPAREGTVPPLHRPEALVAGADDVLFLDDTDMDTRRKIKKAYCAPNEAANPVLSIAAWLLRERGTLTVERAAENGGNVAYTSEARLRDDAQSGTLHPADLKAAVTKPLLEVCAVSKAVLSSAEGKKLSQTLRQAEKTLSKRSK
# [8] = biological target: T4, Tyrosyl-tRNA synthetase, putative (Trypanosoma cruzi (strain CL Brener)); test: Trypanosoma cruzi tyrosyl tRNA synthetase (TcYRS) SOP; type: functional; details: 30 µM
# [9] = biological target: Chromo domain-containing protein 1 (Saccharomyces cerevisiae (strain ATCC 204508 / S288c) (Baker's yeast)) (UniProt P32657); test: ScCHD-1 Enzyme Inhibition Assay; type: functional; details: 30 µM; also: in the data most compounds retested in dose-response had high values
# Chain of Chromo domain-containing protein 1 (Saccharomyces cerevisiae (strain ATCC 204508 / S288c) (Baker's yeast)) (P32657 whole entry, the tested form may be a part): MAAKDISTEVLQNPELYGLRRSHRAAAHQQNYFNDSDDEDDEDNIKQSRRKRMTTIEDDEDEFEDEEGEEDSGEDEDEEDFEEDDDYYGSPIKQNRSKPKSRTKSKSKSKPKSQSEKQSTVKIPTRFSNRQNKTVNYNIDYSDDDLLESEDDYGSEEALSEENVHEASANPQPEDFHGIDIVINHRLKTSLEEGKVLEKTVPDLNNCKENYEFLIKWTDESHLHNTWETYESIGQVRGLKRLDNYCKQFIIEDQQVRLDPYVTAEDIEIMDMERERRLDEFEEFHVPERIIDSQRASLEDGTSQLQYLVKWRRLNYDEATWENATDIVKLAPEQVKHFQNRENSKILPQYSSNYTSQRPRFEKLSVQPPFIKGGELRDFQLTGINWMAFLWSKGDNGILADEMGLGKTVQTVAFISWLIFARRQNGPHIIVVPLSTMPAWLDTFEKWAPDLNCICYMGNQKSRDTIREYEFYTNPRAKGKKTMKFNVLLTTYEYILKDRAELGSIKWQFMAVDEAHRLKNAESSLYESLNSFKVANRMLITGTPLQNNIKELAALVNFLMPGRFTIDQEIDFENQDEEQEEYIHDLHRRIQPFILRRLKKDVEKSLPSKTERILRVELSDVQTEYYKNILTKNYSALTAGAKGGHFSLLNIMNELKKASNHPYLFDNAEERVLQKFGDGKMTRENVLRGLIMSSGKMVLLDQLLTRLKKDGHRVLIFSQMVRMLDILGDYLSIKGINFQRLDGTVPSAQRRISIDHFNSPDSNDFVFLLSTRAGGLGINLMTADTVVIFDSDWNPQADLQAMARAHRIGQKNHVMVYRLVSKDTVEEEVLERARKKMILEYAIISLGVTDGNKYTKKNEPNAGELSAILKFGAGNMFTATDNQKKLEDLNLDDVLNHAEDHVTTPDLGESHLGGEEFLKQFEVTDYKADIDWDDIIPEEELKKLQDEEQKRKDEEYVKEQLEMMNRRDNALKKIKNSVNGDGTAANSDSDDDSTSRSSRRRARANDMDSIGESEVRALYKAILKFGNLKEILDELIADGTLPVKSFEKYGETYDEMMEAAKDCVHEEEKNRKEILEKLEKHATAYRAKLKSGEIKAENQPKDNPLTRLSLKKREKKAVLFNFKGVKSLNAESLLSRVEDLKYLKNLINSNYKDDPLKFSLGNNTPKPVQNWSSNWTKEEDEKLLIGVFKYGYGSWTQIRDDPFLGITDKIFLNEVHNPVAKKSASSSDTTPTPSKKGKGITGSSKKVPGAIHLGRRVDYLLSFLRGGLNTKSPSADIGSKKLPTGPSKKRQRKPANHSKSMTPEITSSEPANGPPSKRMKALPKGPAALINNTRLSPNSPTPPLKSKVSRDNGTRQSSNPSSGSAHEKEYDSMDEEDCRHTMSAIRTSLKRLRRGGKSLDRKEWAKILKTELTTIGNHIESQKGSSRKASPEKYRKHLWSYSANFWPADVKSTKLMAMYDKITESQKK
# Chain of Protein translocase subunit SecA (Escherichia coli (strain K12)) (P10408 whole entry): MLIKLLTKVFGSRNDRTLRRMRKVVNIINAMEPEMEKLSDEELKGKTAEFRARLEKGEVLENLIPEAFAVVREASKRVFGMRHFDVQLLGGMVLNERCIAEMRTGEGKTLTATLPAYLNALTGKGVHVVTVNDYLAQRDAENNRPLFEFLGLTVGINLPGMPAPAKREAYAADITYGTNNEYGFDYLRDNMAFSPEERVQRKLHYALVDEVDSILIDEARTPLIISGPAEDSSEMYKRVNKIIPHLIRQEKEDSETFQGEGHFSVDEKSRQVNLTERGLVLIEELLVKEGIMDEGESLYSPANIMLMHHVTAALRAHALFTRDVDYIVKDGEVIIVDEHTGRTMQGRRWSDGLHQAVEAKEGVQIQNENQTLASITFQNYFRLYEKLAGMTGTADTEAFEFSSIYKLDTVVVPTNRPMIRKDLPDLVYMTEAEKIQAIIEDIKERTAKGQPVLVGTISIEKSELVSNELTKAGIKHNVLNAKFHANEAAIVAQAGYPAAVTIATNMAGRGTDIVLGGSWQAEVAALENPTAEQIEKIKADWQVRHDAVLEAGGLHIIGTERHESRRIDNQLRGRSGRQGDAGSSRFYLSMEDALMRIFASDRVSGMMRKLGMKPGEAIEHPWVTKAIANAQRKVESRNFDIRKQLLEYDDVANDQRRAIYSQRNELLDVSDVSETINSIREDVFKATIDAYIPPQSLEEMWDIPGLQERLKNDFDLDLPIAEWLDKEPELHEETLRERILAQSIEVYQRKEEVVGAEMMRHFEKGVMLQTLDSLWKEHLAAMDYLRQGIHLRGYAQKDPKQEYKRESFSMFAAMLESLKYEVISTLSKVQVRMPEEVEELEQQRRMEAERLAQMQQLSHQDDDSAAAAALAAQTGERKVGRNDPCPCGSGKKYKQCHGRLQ
Compound,Percent Effect [1] [%],Percent Effect [2] [%],Percent Effect [3] [%],Percent Effect [4] [%],Percent Effect (Trypanosoma cruzi) [%],Percent Effect [5] [%],Percent Effect [6] [%],Percent Effect (Homo sapiens) [%],Percent Effect [7] [%],Percent Effect [8] [%],Percent Effect [9] [%]
CNC(=O)CS(=O)(=O)C1CCN(S(=O)(=O)C2CC2)CC1,-3.71,0,-0.0113,-2.43,0.979,1.36,4.79,3.03,3.23,5,-0.451
CC1CN(C(=O)CN(Cc2ccco2)C2CC2)CCO1 (stereo not given),-2.04,0,2.98,-1.26,-3.62,4.84,0.242,22.1,1.91,2.35,-8.2
Cn1nc(C(=O)NCc2ccccn2)c2c1CCS(=O)(=O)C2,-2.26,6.67,15,1.25,-6.48,-11.1,16.3,11.6,6.35,12.8,-9.63
Cc1nn(C)c(C)c1C1COCCN1C(=O)c1ccccc1 (stereo not given),-2.83,5.2,-2.73,2.06,6.74,3.2,-1.01,7.76,2.91,12.2,11.3
CC(C)CC(=O)N1CCc2nc(N3CCOCC3)nc(NC(C)C)c2C1,-4.18,2.67,12.4,-0.324,-1.57,2.56,2.03,8.78,9.57,14.1,-8.4
CN1CC(=O)N(c2cccc(F)c2)CC12CCNC2 (stereo not given),-5.9,0,3.44,-2.82,-3.03,-4.78,10.7,12.5,-1.08,5.13,1.85
CCc1ncncc1C(=O)N1CCN(Cc2c(C)noc2C)CC1,-5.8,13.2,-4.4,4.23,2.89,0.36,3.98,-0.539,7.39,16.1,-0.381
Cc1ccc(N2CC3(CCN(C(=O)c4ccoc4)C3)C2)nn1,-2.51,15.6,2.65,11.4,3.64,-143,9.48,0.925,5.38,13.6,-5.33
CCn1cc(C(=O)NCc2csc(Br)c2)cn1,-4.42,3.8,6.27,4.51,-2.97,3.23,7.72,13.6,-1.04,7.59,-2.95
COC(=O)C(C)(C)NC(=O)C1CC(=O)N(C)C1 (stereo not given),-1.38,-2.74,-4.39,9.64,2.78,-0.798,3.17,-3.68,-1.04,8.64,4.14
O=C1NCCN1C1CCN(Cc2nc(-c3ccoc3)no2)CC1,-1.17,5.2,2.43,5.09,3.56,-2.85,4.56,-2.53,0.971,12.2,-2.45
COc1ccc(C(=O)Nc2cnn(CC(=O)NC3CCCC3)c2)c(O)c1,-2.21,13.7,-8.3,5.57,3.77,0.798,9.16,-10.3,11.5,25.9,-3.82
Cn1nc2c(cc1=O)CN(CCc1nc3ccccc3c(=O)[nH]1)CC2,-4.31,5.48,-206,-0.89,8.23,2.27,17.9,6.4,-1.07,0,-7.87
CCC(C)(C)NC(=O)C1CC(=O)N(CC2CC2)C1 (stereo not given),-2.71,13.5,9.25,-3.89,-7.15,3.14,11.3,17.7,2.97,-18.3,-7.51
CC(C)Sc1nnc(CCNC(=O)OC(C)(C)C)o1,1.34,4,-0.0572,0.92,-8.45,0.176,12.2,32.6,-2.12,-12.8,-10.5
CC(C)c1csc(C2CCCN(C(=O)c3ccc(=O)n(C)n3)C2)n1 (stereo not given),-2.9,13.5,-11.4,-0.23,-1.86,1.74,7.3,26,4.3,11.1,-5.6
Cc1nn(CC(=O)N2CCCC2Cn2cccn2)c(C)c1Cl (stereo not given),-7.11,21.6,0.532,8.29,5.86,36.2,22.9,21.4,9.9,20.7,-6.56
O=C(c1ccc[nH]1)N1CCc2c(COCC3CC3)cncc2C1,0.487,13.5,0.508,-7.71,-4.99,0.955,29.1,0.5,3.24,12.8,0.2
COc1ccc(Cl)cc1NCC(=O)NCCc1ccccn1,-3.56,-5.41,-7.1,3.7,-7.64,0.401,1.62,20.4,0.493,1.24,0.208
COc1ccccc1OCC(=O)Nc1ncccc1OC(F)F,-3.34,1.39,-0.812,-4.65,-7.48,4.86,13.2,-3.02,1.05,-5.13,-3.95

# Source: ChEMBL document CHEMBL3988442, “University of Dundee, Small-Polar-MMV Screening Library” (2021)
